For experiment [1], the target named is Thyrotropin receptor (Homo sapiens) (UniProt P16473). The experiment can be described thus: qHTS assay to identify small molecule agonists of the thyroid stimulating hormone receptor (TSHR) signaling pathway (AID 1224843; calls by dose curve; note: nearly all actives have a fitted effect of over 45% in size). The method in brief: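 Agonist-mode screen: TSHR HEK293 cells received test chemicals for half an hour at room temperature, then HTRF cAMP detection reagents for one hour prior to fluorescence measurement. Each chemical ran as a 15-concentration series, triplicated.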
(Quantitative high-throughput screening tests each substance at several concentrations.)

Experiment [2] is described as follows: qHTS assay to identify small molecule agonists of the hypoxia (HIF-1) signaling pathway - cell viability counter screen (AID 1224844; calls by dose curve; note: nearly all actives have a fitted effect of over 50% in size). The essentials: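 Viability counter screen: HRE-bla ME-180 cells plated 5 hrs before compound addition, treated 17 hrs at 37C and 5% CO2, then CellTiter-Glo added after the FRET reporter read; luminescence after 30 min.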
Experiment [3] can be described thus: qHTS assay to identify small molecule agonists of H2AX (AID 1224845; active = well fitted activation curve with a large enough effect in the signal ratio in the repeat runs, not every such curve was filed as active; the % refers to the signal ratio). The method in brief:
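Wild-type CHO-K1 cells, plated overnight, exposed 3hr at 37C to 15 concentrations (0.76% DMSO final). Lysed, then HTRF anti-pH2AX (S139) cryptate and anti-H2AX-d2 antibodies, 24 hr room temperature; 665/620 nm emission read.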

The nature of experiment [4]: qHTS assay to identify small molecule agonists of H2AX - cell viability counter screen (AID 1224847; calls by dose curve; note: top concentration of the series differs between compounds; nearly all actives have a fitted effect of over 30% in size). The essentials:
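Compounds tested at 15 concentrations were incubated 3 hr at 37C with wild-type CHO-K1 cells; cellular ATP-based luminescence (CellTiter-Glo) indicated viability.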

Experiment [5] can be described thus: qHTS RealTime-Glo MT Cell Viability Assay in HepG2 cells - 24 hour (AID 1224867). Note: nearly all actives have a fitted effect of over 50% in size. The method in brief:
(§1)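 HepG2 cells (600/well) were dispensed with RealTime-Glo reagents, incubated 5 h at 37 °C, then treated with compounds in DMSO for up to 40 h. Nonlytic NanoLuc luminescence reflecting viable cells was read at each stated time point.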

The nature of experiment [6]: qHTS RealTime-Glo MT Cell Viability Assay in HEK293 cells - 32 hour (AID 1224868). Note: top concentration of the series differs between compounds; nearly all actives have a fitted effect of over 50% in size. The essentials:
(§2)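 HEK293 cells seeded with NanoLuc/prosubstrate reagent, rested 5 h at 37 C, then dosed and kept at 37 C up to 40 h. Nonlytic real-time luminescence from viable cells read at 0, 8, 16, 24, 32 and 40 h.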

The nature of experiment [7]: A CellTox Green Cytotoxicity Assay to monitor cytotoxicity in HEK293 cells - 0 hour (AID 1224869). Note: nearly all actives have a fitted effect of over 50% in size. The method in brief: (§3)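 Dead-cell fluorescence measured kinetically: asymmetric cyanine dye, HEK293, 600 cells/well, 5 h settle, 23 nL cpd/DMSO, 37 C, reads 0–40 h every 8 h.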
Experiment [8] can be described thus: qHTS RealTime-Glo MT Cell Viability Assay in HepG2 cells - 40 hour (AID 1224870). Note: nearly all actives have a fitted effect of over 50% in size. The method in brief: (§4)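 HepG2 cells (600/well) mixed with RealTime-Glo MT reagent, settled 5 h at 37 C/5% CO2 before compound addition. Nonlytic NanoLuc luminescence from viable-cell prosubstrate reduction read repeatedly during 40 h treatment at 37 C.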
Experiment [9] is described as follows: A CellTox Green Cytotoxicity Assay to monitor cytotoxicity in HEK293 cells - 40 hour (AID 1224871). Note: nearly all actives have a fitted effect of over 45% in size. The method in brief:
as §3

Experiment [10] can be described thus: qHTS RealTime-Glo MT Cell Viability Assay in HEK293 cells - 16 hour (AID 1224872). The essentials:
as §2

Experiment [11] is described as follows: qHTS RealTime-Glo MT Cell Viability Assay in HepG2 cells - 8 hour (AID 1224873). Note: nearly all actives have a fitted effect of over 55% in size. The essentials:
as §4

A short description of experiment [12]: qHTS RealTime-Glo MT Cell Viability Assay in HEK293 cells - 40 hour (AID 1224874). Note: nearly all actives have a fitted effect of over 50% in size. As to conditions: RealTime-Glo luminescence; max response: stronger effect = lower value. The essentials: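 600 HEK293 cells per well, dispensed already mixed with RealTime-Glo MT reagents. Compound dosing came 5 h later. The same wells were read for luminescence at 0, 8, 16, 24, 32 and 40 h of exposure at 37 C.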

Experiment [13] is described as follows: A CellTox Green Cytotoxicity Assay to monitor cytotoxicity in HEK293 cells - 24 hour (AID 1224875). Note: nearly all actives have a fitted effect of over 45% in size. The method in brief:
as §3

Experiment [14] can be described thus: A CellTox Green Cytotoxicity Assay to monitor cytotoxicity in HepG2 cells - 16 hour (AID 1224876). Note: nearly all actives have a fitted effect of over 45% in size. The method in brief: (§5)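 First, HepG2 cells (600/well) mixed with reagent were plated; second, after 5 h at 37 C they received compounds via pintool; third, fluorescence was measured at 0 h through 40 h at 8 h intervals.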
Experiment [15] is described as follows: qHTS RealTime-Glo MT Cell Viability Assay in HepG2 cells - 32 hour (AID 1224877). Note: nearly all actives have a fitted effect of over 55% in size. The method in brief:
as §1

The nature of experiment [16]: A CellTox Green Cytotoxicity Assay to monitor cytotoxicity in HepG2 cells - 24 hour (AID 1224878). Note: nearly all actives have a fitted effect of over 45% in size. The method in brief:
as §5

The nature of experiment [17]: A CellTox Green Cytotoxicity Assay to monitor cytotoxicity in HepG2 cells - 40 hour (AID 1224879). Note: nearly all actives have a fitted effect of over 40% in size. Note: potency is the fitted concentration of half-maximal effect. The method in brief:
as §5

A short description of experiment [18]: qHTS assay to identify small molecule agonists of the hypoxia (HIF-1) signaling pathway (AID 1224846; active = well fitted activation curve with a large enough effect in the signal ratio in the repeat runs, not every such curve was filed as active; the % refers to the signal ratio). The essentials:
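Agonist mode reporter screen. ME-180 cells stably expressing bla under HRE control received test compounds in DMSO for 17 hrs (37C, 5% CO2), and beta-lactamase activity was then detected with the CCF4-AM FRET substrate.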

Experiment [19] is described as follows: qHTS assay to identify small molecule antagonists of the estrogen related receptor (ERR) signaling pathway from Tox21 library (AID 1224848). Note: nearly all actives have a fitted effect of over 50% in size. The method in brief:
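Quantitative high-throughput format: ERR reporter cells (2,000/well) pre-incubated 6 h, treated 18 h at 37 C with compounds in DMSO alongside positive and negative controls, then read by ONE-Glo luminescence.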

Experiment [20] can be described thus: qHTS assay to identify small molecule agonists of the estrogen related receptor (ERR) signaling pathway from Tox21 library (AID 1224849; calls by dose curve; note: nearly all actives have a fitted effect of over 15% in size). As to conditions: ERR reporter cell line, ONE-Glo luciferase, 18 h; at 92.4 µM (top of the series) unless noted. The essentials: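 Quantitative HTS in agonist format: NTP ERR cell line, compounds transferred in DMSO after 6 h plating, 18 h incubation at 37 C, ONE-Glo luminescence endpoint.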

Molecules are shown by their SMILES. A number with no mark means an inactive call. Inconclusive results are not listed. Calls of active or inactive are those of the source. Unless noted, calls come from the whole dose curve; as a rule, active = well fitted curve in the direction sought with a large enough effect in the repeat runs; inconclusive = weak or mixed curves; inactive = no such curve, though single readings can be large; an effect the other way counts as inactive or inconclusive.
% is set by controls: 0 for no effect and ±100 for the full control effect.

Thyrotropin receptor (Homo sapiens), sequence (P16473 whole entry, looked up): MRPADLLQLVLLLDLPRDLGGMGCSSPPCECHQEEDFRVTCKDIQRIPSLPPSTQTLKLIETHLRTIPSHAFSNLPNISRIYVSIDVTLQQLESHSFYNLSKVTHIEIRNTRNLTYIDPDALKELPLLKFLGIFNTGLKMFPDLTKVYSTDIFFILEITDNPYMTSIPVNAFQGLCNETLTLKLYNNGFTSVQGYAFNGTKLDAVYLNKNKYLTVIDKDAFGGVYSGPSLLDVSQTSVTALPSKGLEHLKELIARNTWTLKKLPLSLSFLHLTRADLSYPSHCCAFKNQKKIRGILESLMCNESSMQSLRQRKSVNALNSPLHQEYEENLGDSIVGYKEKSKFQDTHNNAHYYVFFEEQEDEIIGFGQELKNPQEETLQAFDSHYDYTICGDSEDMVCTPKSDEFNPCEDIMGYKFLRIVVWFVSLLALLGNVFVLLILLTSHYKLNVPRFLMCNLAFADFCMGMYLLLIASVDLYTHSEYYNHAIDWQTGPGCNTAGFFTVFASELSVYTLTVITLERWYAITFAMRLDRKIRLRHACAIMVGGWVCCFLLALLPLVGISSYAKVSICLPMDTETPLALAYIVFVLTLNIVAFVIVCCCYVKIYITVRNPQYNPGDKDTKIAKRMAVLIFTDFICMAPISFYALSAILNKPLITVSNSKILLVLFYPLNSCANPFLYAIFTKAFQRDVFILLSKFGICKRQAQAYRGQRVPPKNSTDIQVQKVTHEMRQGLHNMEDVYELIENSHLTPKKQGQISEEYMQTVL

In the case of `CN1CCN(N)CC1`, the Potency entry in [1], in [2], in [3], in experiment [4], in experiment [5] and in experiment [6] was “inactive” in each case. For the same compound, the Potency entry in [7], in [8], in [9], in experiment [10], in experiment [13] and in experiment [14] was “inactive” each time. Further, the Potency entry in [15], in experiment [16] and in experiment [17] was “inactive” in each case. In addition, the compound was called inactive in experiment [11]. Besides, in [12], the max response was 5.85%.
Turning to `O=C1CCCCCCCCCCC(=O)OCCO1`, the Potency result in experiment [1], in [2], in experiment [3], in experiment [5], in [6] and in [7] was “inactive” throughout. In addition, the Potency entry in experiment [8], in [14] and in [15] was “inactive” throughout. The result in experiment [18] was inactive. Also, in experiment [12], the max response is -13.7%. In addition, the Potency in experiment [17] is 24.5 µM (active).
As to `CC(C)Nc1nc(N)nc(Cl)n1`, the Potency result in experiment [1], in [2], in experiment [3], in experiment [5], in experiment [6] and in experiment [7] was “inactive” in each case. The Potency result in [8], in experiment [9], in experiment [10], in experiment [13], in experiment [14] and in experiment [15] was “inactive” in each case. In addition, the Potency result in [16] and in experiment [17] was “inactive” throughout. The result in experiment [18] and in [11] was inactive. Further, the max response in [12] is 10.6%.
For the compound `COC(C)CCO` (configuration not stated), the Potency entry in experiment [1], in [2], in experiment [3], in experiment [5], in [6] and in [7] was “inactive” throughout. Besides, the Potency result in experiment [8], in experiment [9], in [10], in experiment [13], in experiment [14] and in experiment [15] was “inactive” each time. In addition, in experiment [17], the Potency result is “inactive”. Moreover, the call in [18] and in [11] was inactive. Also, the max response in [12] was 6.13%.
As to `CCC(=O)O[C@]1(C(=O)SCF)[C@H](C)C[C@H]2[C@@H]3C[C@H](F)C4=CC(=O)C=C[C@]4(C)[C@@]3(F)[C@@H](O)C[C@@]21C`, the Potency entry in experiment [1], in experiment [2], in experiment [3], in experiment [4], in experiment [19] and in experiment [5] was “inactive” in each case. The Potency result in [6], in experiment [7], in experiment [8], in experiment [9], in [10] and in [13] was “inactive” each time. The Potency result in [14], in experiment [15], in experiment [16] and in [17] was “inactive” each time. Moreover, in experiment [20], the activity change, positive = activation is -0.0041% [at 42.5 µM]. In experiment [11], the result was inactive. In addition, in experiment [12], the max response is 2.57%.
Consider `CCCCCCn1c(=O)c2c(ncn2C)n(C)c1=O`, for which the Potency entry in [1], in [2], in [3], in experiment [19], in experiment [5] and in [6] was “inactive” throughout. Also, the Potency result in experiment [7], in experiment [8], in [9], in experiment [10], in experiment [13] and in [14] was “inactive” in each case. Besides, the Potency entry in experiment [15] and in experiment [17] was “inactive” each time. In addition, the call in experiment [18] was inactive. The activity change, positive = activation in experiment [20] is -1.88% [at 42.5 µM]. In experiment [12], the max response was -1.75%.
Turning to `COc1cc(C)ccc1C(C)C`, the Potency result in experiment [1], in experiment [2], in experiment [3], in [19], in experiment [5] and in [6] was “inactive” throughout. The Potency entry in [7], in experiment [8], in experiment [9], in [10], in experiment [13] and in experiment [14] was “inactive” throughout. For the same compound, the Potency entry in [15], in [16] and in experiment [17] was “inactive” in each case. Also, the call in [18] and in [11] was inactive. Besides, the activity change, positive = activation in [20] was -0.104%. Further, the max response in experiment [12] is 3.29%.

Values taken from PubChem BioAssay (Tox21).
